Compound activity deposited in PubChem BioAssay by National Center for Advancing Translational Sciences (NCATS).
BAZ2B block – qHTS Assay for Inhibitors of BAZ2B | AID 504333, 2011 | Potency, µM (titrated, usually from 114 µM), usual class: inhibitors | 4.4% of 360,000 active | AlphaScreen BAZ2B-H3K14Ac peptide displacement | Bromodomain adjacent to zinc finger domain protein 2B (Homo sapiens), Q9UIF8; note: nearly all actives have a fitted effect of over 60% in size
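BAZ2B 50 nM plus b-H3(5-23)K14Ac 50 nM, PBS pH 7.4/0.01% Tween-20, 30 min RT; compound added (max 110 uM), 30 min RT; streptavidin donor/Ni-chelate acceptor beads 10 ug/mL final, 20 min dark; AlphaScreen read.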
JMJD2A Tudor inh – qHTS Assay for Inhibitors of JMJD2A-Tudor Domain | Lysine-specific demethylase 4A (Homo sapiens), O75164 | AlphaScreen JMJD2A-Tudor / H3K4me3 peptide binding | 4.4% of 390,000 active | Potency, µM (highest dose often 114 µM), usual class: inhibitors; note: nearly all actives have a fitted effect of over 50% in size
Target sequence (O75164 whole entry, looked up, the tested form may be a part): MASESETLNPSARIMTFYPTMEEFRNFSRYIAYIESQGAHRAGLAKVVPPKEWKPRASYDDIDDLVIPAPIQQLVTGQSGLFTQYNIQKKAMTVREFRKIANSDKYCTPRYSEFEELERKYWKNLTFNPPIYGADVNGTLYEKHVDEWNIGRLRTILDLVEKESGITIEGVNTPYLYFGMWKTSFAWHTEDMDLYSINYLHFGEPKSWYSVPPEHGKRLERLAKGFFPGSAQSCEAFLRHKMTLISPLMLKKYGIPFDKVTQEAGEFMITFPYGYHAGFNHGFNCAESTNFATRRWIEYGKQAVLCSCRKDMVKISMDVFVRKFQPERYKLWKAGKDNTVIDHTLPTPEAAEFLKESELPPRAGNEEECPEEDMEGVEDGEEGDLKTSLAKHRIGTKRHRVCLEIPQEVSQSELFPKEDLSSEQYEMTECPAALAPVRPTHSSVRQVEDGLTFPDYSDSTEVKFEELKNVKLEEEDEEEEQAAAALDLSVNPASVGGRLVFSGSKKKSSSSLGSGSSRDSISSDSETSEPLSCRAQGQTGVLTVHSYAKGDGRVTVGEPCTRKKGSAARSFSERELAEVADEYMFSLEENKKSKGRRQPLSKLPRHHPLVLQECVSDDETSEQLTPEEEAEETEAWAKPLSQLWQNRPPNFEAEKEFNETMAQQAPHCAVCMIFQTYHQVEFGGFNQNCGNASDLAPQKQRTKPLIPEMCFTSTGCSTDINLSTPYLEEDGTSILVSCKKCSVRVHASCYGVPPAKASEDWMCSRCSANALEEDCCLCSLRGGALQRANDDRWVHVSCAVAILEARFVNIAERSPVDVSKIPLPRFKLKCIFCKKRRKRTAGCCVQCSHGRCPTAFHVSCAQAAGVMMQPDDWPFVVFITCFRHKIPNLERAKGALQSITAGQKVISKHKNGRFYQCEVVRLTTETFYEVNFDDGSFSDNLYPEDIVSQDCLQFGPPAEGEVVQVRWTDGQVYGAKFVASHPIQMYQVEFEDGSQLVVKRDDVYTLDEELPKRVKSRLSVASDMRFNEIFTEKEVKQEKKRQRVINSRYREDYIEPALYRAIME
PLK1 PBD block – qHTS for Inhibitors of PLK1-PDB (polo-like kinase 1 - polo-box domain): Primary Screen. Potency, µM, hits mostly inhibitors. 2.8% of 360,000 active. Plk1 PBD binding of FITC phosphopeptide, fluorescence polarization. Serine/threonine-protein kinase PLK1 (Homo sapiens), P53350; note: series mostly up to about 57 µM; nearly all actives have a fitted effect of over 65% in size
G9a inh – qHTS Assay for Inhibitors of Histone Lysine Methyltransferase G9a. G9a H3K9 monomethylation, AlphaScreen, 2 h. Potency, µM (top dose mostly 102 µM), actives largely listed as inhibitors. 8.8% of 350,000 active. Histone-lysine N-methyltransferase EHMT2 (Homo sapiens), Q96KQ7; note: nearly all actives have a fitted effect of over 75% in size
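Quantitative HTS format: methyltransferase activity on a biotin-tagged H3K9 peptide is measured by AlphaScreen, using a rabbit anti-monomethyl-H3K9 antibody with streptavidin donor and anti-IgG acceptor beads. Final levels are 20 nM enzyme, 500 nM peptide, 20 uM SAM; 2 h RT.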
PI5P4Ka inh – qHTS for Inhibitors of phosphatidylinositol 5-phosphate 4-kinase (PI5P4K). Phosphatidylinositol 5-phosphate 4-kinase type-2 alpha (Homo sapiens), P48426. PI5P4Kalpha enzyme, ADP-Glo luminescence, 60 min; stronger effect = lower value. max response, %. 1.2% of 330,000 active. AID 652105, 2013; active = max response of -50% or lower; inconclusive = between -30% and -50%; inactive = -30% or higher; note: value at the top dose of about 77 µM
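Reactions run in 0.038 M HEPES pH 7.4, 0.28 mM EGTA, 0.1% CHAPS and 5% DMSO, with PI5P4Kalpha, substrate, compound and 5 microM ATP final, one hour at room temperature. Readout is ADP-Glo luminescence.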
HP1b chromo inh – HTS for Inhibitors of HP1-beta Chromodomain Interactions with Methylated Histone Tails | AlphaScreen HP1-beta / biotin-H3K9me3 peptide binding | Potency, µM (series often up to 114 µM), most hits filed as inhibitors | 0.56% of 390,000 active | AID 540317, 2011; note: nearly all actives have a fitted effect of over 70% in size
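AlphaScreen: HP1-beta (50 nM) preformed 30 min with biotin-H3(1-18)K9me3 peptide (50 nM) in PBS pH 7.4, 0.01% Tween-20. Compound added for 30 min at RT, then streptavidin donor/nickel chelate acceptor beads (10 ug/mL) for 30 min.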
Hits are given with their value; ! = not confirmed by another sample; [ ] = dose if it differs, or a comment. Sampled rows, rich in hits. Any-hit rate of the full collection: about 12%. Unless noted, calls come from the whole dose curve; as a rule, active = well fitted curve in the direction sought with a large enough effect; inconclusive = small, poorly fitted or top-dose-only effect, or another doubt; inactive = no such curve, though single readings can be large; an effect the other way counts as inactive or inconclusive.

What do the screens show for `[O-][n+]1c2ccccc2cc2ccccc21`?
BAZ2B block: inactive; JMJD2A Tudor inh: inconclusive; PLK1 PBD block: 23.8µM; G9a inh: inactive[2.33 µM]; PI5P4Ka inh: inactive; HP1b chromo inh: inactive

What do the screens show for `O=C(Nc1ccc(Cl)cc1)C1Cc2c(-c3ccccc3Oc3ccccc3)ccnc2O1` (centres undefined)?
PLK1 PBD block: inactive; PI5P4Ka inh: inactive

How did Oc1ccc2ccccc2c1CNc1ccccn1 do in these assays?
BAZ2B block: inactive; JMJD2A Tudor inh: inactive; PLK1 PBD block: inconclusive; G9a inh: 8.9µM; PI5P4Ka inh: inactive; HP1b chromo inh: inactive

How did CCOC(=O)N1CCN(C/C(Cl)=C/c2ccccc2)CC1 do in these assays?
BAZ2B block: inconclusive; JMJD2A Tudor inh: 1.78µM; PLK1 PBD block: inactive; PI5P4Ka inh: inactive; HP1b chromo inh: 50.1µM

Results for Fc1ccccc1NC(=S)NCc1ccccc1 ?
BAZ2B block: inactive; JMJD2A Tudor inh: inactive; PLK1 PBD block: inactive; G9a inh: inconclusive; PI5P4Ka inh: inactive; HP1b chromo inh: inactive

How did CCN1CCN(CC(O)COc2ccc(Cl)cc2)CC1 (centres undefined) do in these assays?
BAZ2B block: inconclusive; JMJD2A Tudor inh: inconclusive; PLK1 PBD block: inactive; G9a inh: inactive; PI5P4Ka inh: inactive; HP1b chromo inh: inactive

What do the screens show for `O=C(CSc1ccc(-c2ccc(Br)cc2)nn1)NC1CCCC1`?
BAZ2B block: inactive; JMJD2A Tudor inh: inactive; PLK1 PBD block: inactive; PI5P4Ka inh: inactive; HP1b chromo inh: inactive

Results for COc1cc(NC(=O)Nc2nnc([C@H]3C[C@H](O)[C@@H](CO)O3)s2)cc(OC)c1 ?
PLK1 PBD block: inactive; PI5P4Ka inh: inactive

What do the screens show for `O=C(COC(=O)c1cnccn1)c1ccc(Cl)cc1`?
BAZ2B block: inconclusive; JMJD2A Tudor inh: inactive; PLK1 PBD block: inactive; G9a inh: inactive; PI5P4Ka inh: inactive; HP1b chromo inh: inactive

What do the screens show for `Nc1ccccc1SSc1ccccc1N`?
BAZ2B block: 44.7µM; JMJD2A Tudor inh: 31.6µM; PLK1 PBD block: 0.597µM; G9a inh: 1.58µM; PI5P4Ka inh: inactive; HP1b chromo inh: inconclusive

What do the screens show for `Nc1nnc(CSCc2ccc(Cl)cc2)s1`?
BAZ2B block: inactive; JMJD2A Tudor inh: inactive; PLK1 PBD block: inactive; G9a inh: inactive; PI5P4Ka inh: inactive; HP1b chromo inh: inactive

Results for CCc1ccc(S(=O)(=O)/N=C2\C=C(Nc3ccc(C(=O)O)cc3)C(=O)c3ccccc32)cc1 ?
BAZ2B block: 7.9µM; JMJD2A Tudor inh: 28µM; PLK1 PBD block: inactive; G9a inh: 8.9µM; PI5P4Ka inh: inactive; HP1b chromo inh: inconclusive

What do the screens show for `COC(=O)CCC(=O)OC1(C)C(=O)C2=CN(CC(C)C)C(c3ccc(OC)cc3)=CC2=C(Br)C1=O` (centres undefined)?
BAZ2B block: 40µM; G9a inh: inactive[12.7 µM]

How did CCOC(=O)c1c(C)nc(C)c(C(=O)OCC)c1-c1ccco1 do in these assays?
BAZ2B block: inactive; JMJD2A Tudor inh: 79µM; PLK1 PBD block: inactive; G9a inh: 32µM; PI5P4Ka inh: inactive; HP1b chromo inh: inactive

Results for CCCCNC(=O)C1(C)CCN1C(=O)c1ccc2sccc2c1 (centres undefined) ?
PLK1 PBD block: inactive; PI5P4Ka inh: inactive

How did C[C@]12CCC3C(CC=C4C[C@@H](O)CC[C@@]43C)C1CCC2[C@]1(C)CCC(=O)O1 (some centres undefined) do in these assays?
BAZ2B block: 56µM; JMJD2A Tudor inh: inconclusive; PLK1 PBD block: inactive; G9a inh: inconclusive; PI5P4Ka inh: inactive; HP1b chromo inh: inconclusive

What do the screens show for `Nc1cccc(-n2nnnc2CN2CCOCC2)c1`?
BAZ2B block: inactive; JMJD2A Tudor inh: inconclusive; PLK1 PBD block: 11µM; G9a inh: inactive; PI5P4Ka inh: inactive; HP1b chromo inh: inactive

What do the screens show for `O=C(O)CCN1C(=O)C2CCCCC2C1=O` (centres undefined)?
BAZ2B block: inactive; JMJD2A Tudor inh: inactive; PLK1 PBD block: inactive; G9a inh: inactive; PI5P4Ka inh: inactive; HP1b chromo inh: inactive

How did CC1Sc2ccc(S(=O)(=O)CCC(=O)NCc3ccccc3)cc2NC1=O (centres undefined) do in these assays?
BAZ2B block: inactive; JMJD2A Tudor inh: 79µM; PLK1 PBD block: inconclusive; G9a inh: inactive; PI5P4Ka inh: inactive; HP1b chromo inh: inconclusive

Results for CCc1cc(SC#N)cc(CC)c1NC(=O)CCl ?
BAZ2B block: inactive; JMJD2A Tudor inh: inactive; PLK1 PBD block: inconclusive; G9a inh: 50.1µM; PI5P4Ka inh: inactive; HP1b chromo inh: inactive

How did COC(=O)C1=NNC(C(=O)OC)C1c1ccccc1 (centres undefined) do in these assays?
JMJD2A Tudor inh: inactive; PLK1 PBD block: inactive; PI5P4Ka inh: inactive; HP1b chromo inh: inactive

Results for O=C(NNc1ccc(O)cc1)c1ccc(Br)cc1 ?
BAZ2B block: inconclusive; JMJD2A Tudor inh: inconclusive; PLK1 PBD block: inactive; G9a inh: 1.58µM; PI5P4Ka inh: inactive; HP1b chromo inh: inconclusive

What do the screens show for `Cc1cc(=O)[nH]c(N=N/C(=N/Nc2ccc(O)cc2)c2ccccc2)n1`?
BAZ2B block: 10µM; JMJD2A Tudor inh: 56.2µM; PLK1 PBD block: inactive; G9a inh: 0.562µM; PI5P4Ka inh: inconclusive; HP1b chromo inh: inconclusive

How did COc1ccccc1OCC(=O)NCC(c1ccc(Cl)cc1)N1CCCCC1 (centres undefined) do in these assays?
BAZ2B block: inactive; JMJD2A Tudor inh: inactive; G9a inh: inactive; HP1b chromo inh: inactive

How did CCNC(=O)CC1C(=O)N(c2ccccc2)C(=O)N1CCOC (centres undefined) do in these assays?
BAZ2B block: inactive; JMJD2A Tudor inh: inactive; PLK1 PBD block: inactive; G9a inh: inactive; PI5P4Ka inh: inactive; HP1b chromo inh: inactive

How did COc1c(Cl)cc(C(=O)Nc2cccc(-c3nc4ccccc4[nH]3)c2)cc1Cl do in these assays?
BAZ2B block: inactive; JMJD2A Tudor inh: inactive; G9a inh: inactive; HP1b chromo inh: inactive

Results for Cc1nn(-c2cc(N3CCCCCC3)ccc2[N+](=O)[O-])c(=O)c2ccccc12 ?
BAZ2B block: inactive; JMJD2A Tudor inh: inconclusive; PLK1 PBD block: inactive; G9a inh: inactive; HP1b chromo inh: inactive

How did C[C@@]12C(=O)Nc3ccc(F)cc3C(=O)N1[C@H]1c3ccccc3OC[C@@H]1[C@@H]2c1ccccc1 do in these assays?
JMJD2A Tudor inh: inconclusive; PLK1 PBD block: 23.8µM; PI5P4Ka inh: inactive; HP1b chromo inh: inactive

Results for CC1CCc2c(sc3ncnc(SCC(=O)Nc4ccc(C(=O)O)cc4)c23)C1 (centres undefined) ?
BAZ2B block: inactive; JMJD2A Tudor inh: inactive; PLK1 PBD block: 59.7µM; G9a inh: inactive; PI5P4Ka inh: -67.2; HP1b chromo inh: inactive

Results for CCc1ccc2c(CN3CCc4cc(OC)c(OC)cc4C3)cc(=O)oc2c1 ?
BAZ2B block: inactive; JMJD2A Tudor inh: inactive; PLK1 PBD block: inactive; G9a inh: 8.9µM; PI5P4Ka inh: inactive; HP1b chromo inh: inactive
